GDH-TPI inh – GDH-TPI coupling enzyme inhibitors, primary screen, artefact control for M. tuberculosis FBA inhibitor project, biochemical, absorbance, full deck. GDH-TPI coupled enzyme counterscreen, NADH absorbance. inhibition, % at 4.8 µM. actives 1.2% (n = 360,000)
RecA intein inh – Mtb RecA intein splicing inhibitors, primary screen, biochemical, fluorescence, HTS; Protein RecA (Mycobacterium tuberculosis (strain ATCC 25618 / H37Rv)), P9WHJ3; cell-free RecA intein splicing; inhibition, % (no concentration beside the values); actives 0.75% (n = 290,000); AID 2221, 2009; in the data active = inhibition above about 30%
CCHF vOTU inh-1 – CCHFV vOTU protease inhibitors, primary screen, biochemical, Pep-AMC substrate, fluorescence | Crimean-Congo hemorrhagic fever virus L polyprotein viral ovarian tumor (vOTU) protease … | inhibition, % at 11.5 µM | actives 0.55% (n = 370,000)
FBA Mtb inh – Mtb FBA enzyme inhibitors, primary screen, biochemical, fluorescence, strain H37Rv; actives 2.3% (n = 360,000); inhibition, % at 1 µM; AID 588726, 2011; Fructose-bisphosphate aldolase (Mycobacterium tuberculosis (strain ATCC 25618 / H37Rv)), …; purified M. tuberculosis FBA, fluorescence read-out; in the data active = inhibition above about 27%
Target sequence (P9WQA3 whole entry, looked up): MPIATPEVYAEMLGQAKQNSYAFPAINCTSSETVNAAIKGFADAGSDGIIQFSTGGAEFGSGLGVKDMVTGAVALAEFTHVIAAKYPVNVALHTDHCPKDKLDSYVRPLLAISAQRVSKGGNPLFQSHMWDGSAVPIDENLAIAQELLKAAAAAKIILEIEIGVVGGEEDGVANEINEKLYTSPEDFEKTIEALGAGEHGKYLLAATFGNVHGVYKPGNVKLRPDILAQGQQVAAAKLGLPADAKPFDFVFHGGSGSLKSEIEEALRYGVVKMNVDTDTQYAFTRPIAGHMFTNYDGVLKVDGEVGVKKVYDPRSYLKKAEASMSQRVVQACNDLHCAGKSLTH
CCHF vOTU inh-2 – CCHFV vOTU protease inhibitors, confirmation, biochemical, Pep-AMC substrate, fluorescence | shares compounds with CCHF vOTU inh-1 | Recombinant CCHFV vOTU | inhibition, % at 11.5 µM | actives 17% (n = 1,900) | AID 686976, 2013
Hits are given with their value; - = inactive; . = no result shown. Shown are actives, neighbours in structure and some others; about 4.2% of the full set was active somewhere. Cut-off read from the data, not from the text of the source, unless noted: active = inhibition above about 30%; inactive = the rest.

SMILES	GDH-TPI inh	RecA intein inh	CCHF vOTU inh-1	FBA Mtb inh	CCHF vOTU inh-2
COP(=O)(CC(=O)O)C(CC(C)C)NC(=O)OCc1ccccc1 (stereo not given)	.	.	-	.	.
CC[C@]12CCCN3CCc4c(n(c5ccccc45)[C@](O)(C(=O)OC)C1)[C@@H]32	-	.	-	-	.
COC(=O)C1=C(SC)N(c2ccccc2)C(c2ccccc2)CC1=O (stereo not given)	-	-	-	-	.
OC(c1ccc(Cl)c(Cl)c1)c1ncc(-c2ccc(C(F)(F)F)cc2)[nH]1 (stereo not given)	-	.	35.0	-	-
COCCCNC(=O)c1ccc(CS(=O)(=O)c2ccc(OC)cc2)o1	-	-	-	-	.
COc1cccc(OCc2cc(C(=O)N(C)C3CC(C)(C)NC(C)(C)C3)no2)c1	-	-	-	-	.
COc1ccc(CNC(=O)c2ccc(S(=O)(=O)NCc3ccco3)cc2)cc1	-	.	-	-	.
O=c1[nH]c(CN2CCOCC2)nc2ccccc12	-	-	-	-	.
COC(=O)[C@]12C[C@H](CC(=O)NCC3CCCCC3)C(=O)N(CCc3ccc(OC)c(OC)c3)C1=C[C@H](C(C)(C)C)O[C@@H]2C	.	.	31	.	-
O=c1ccc(S(=O)(=O)N2CCCC2)cn1Cc1ccc(F)cc1	-	.	-	-	.
CN(C)c1ccc(C=c2c3ccccc3n3c2cc(-c2ccc(Cl)cc2)[n+]3C)cc1	-	.	47	-	-
CC1CCN(C(=O)C(C)OC(=O)CSc2ccc([N+](=O)[O-])cc2)CC1 (stereo not given)	-	.	-	-	.
CCn1c(=O)c2sccc2n2c(CCCC(=O)NCCc3ccc(S(N)(=O)=O)cc3)nnc12	-	-	-	-	.
CC(C)(C)N(Cc1nc(-c2ccccc2)no1)C(=O)c1ccc2c(c1)OCO2	-	-	30	-	-
O=C(COC(=O)c1cc(=O)[nH]c2ccccc12)NC1CCCC1	-	-	-	-	.
O=C/C=C/c1c(-c2ccccc2)cc2oc3ccccc3cc1-2	-	-	-	-	.
Cc1ccc(NC(=O)Cc2ccccc2)cc1S(=O)(=O)N1CCOCC1	-	.	-	-	.
CCN1CCN(C(=O)CCn2c(=O)c3cccn3c3cccnc32)CC1	-	-	-	-	.
COC(=O)COc1ccc2c(=O)c(Oc3ccccc3)c(C)oc2c1	-	-	-	-	.
O=C1CC(NCc2ccncc2)C(=O)N1c1ccccc1 (stereo not given)	-	-	35.4	-	-
O=C(NC1CCCCC1)C(c1ccccc1F)N(C(=O)c1csnn1)C1CCCC1 (stereo not given)	-	-	65	-	-
CC(C)Oc1ccc(S(=O)(=O)N2CCOCC2)cc1NC(=O)CN1C(=O)c2ccccc2C1=O	-	.	36	-	-
CC(C)c1ccc(CN2CCC2(C)C(=O)Nc2ccc3c(c2)OCO3)cc1 (stereo not given)	-	.	-	-	.
Cn1c(=O)c2c(-c3ccccc3)n(-c3ccc(N)cc3)cc2n(C)c1=O	.	.	98	-	92
Cc1ccccc1-c1nc(NCCN(C)C)nc2ccsc12	-	.	-	-	.
SMILES	GDH-TPI inh	RecA intein inh	CCHF vOTU inh-1	FBA Mtb inh	CCHF vOTU inh-2
CCOc1ccc(-c2[nH]nc3c2C(c2cccnc2)C(C#N)=C(N)O3)cc1 (stereo not given)	-	.	-	-	.
Cc1cccc(NC(=O)COC(=O)CCc2ccc(S(=O)(=O)N3CCOCC3)cc2)c1C	-	-	-	-	.
O=C(O)c1ccc2c(c1)C(=O)N(c1cccc(C(=O)/C=C/c3ccccc3)c1)C2=O	-	-	-	-	.
COc1ccccc1CCN1CCCC(CN(C)C(=O)CCC(N)=O)C1 (stereo not given)	-	-	-	-	.
C/C(=C\C(=O)c1cccnc1)Nc1ccc(O)cc1	-	-	95	-	-
COc1cc(C2C(C#N)=C(N)Oc3n[nH]c(-c4ccncc4)c32)cc(OC)c1OC (stereo not given)	-	-	-	-	.
CCCCCOC(=O)Cn1c(=O)oc2ccccc21	-	-	-	-	.
Cc1ccc(C)c(N2CCN(C(=O)c3ccc4nc(-c5ccco5)c(-c5ccco5)nc4c3)CC2)c1	-	-	44.2	-	-
Cc1ccc(Nc2cc(-n3cccn3)ncn2)c(C)c1	-	-	64	-	-
COc1cc(-c2c(C(=O)c3ccccc3)[nH]c(N)c2C(=O)NCCc2c[nH]c3ccccc23)ccc1F	.	.	-	.	.
COC(=O)c1ccc(NC(=O)CNCc2ccncc2)cc1	-	-	32.4	-	-
CCCCc1c(C)nc2ccccc2c1SCCC#N	-	-	-	-	.
COc1ccccc1CCn1cnc(-c2cccc(F)c2)c1CC(C)C	.	.	-	.	.
CN1C(=O)c2cc(NC(=O)C3CC3)ccc2OC[C@H]2O[C@@H](CC(=O)NC3CCC3)CC[C@@H]21	.	.	-	.	.
CCN(CC(=O)Nc1ccccc1C(F)(F)F)C(=O)c1ccc2[nH]c3c(c2c1)CC(C)CC3 (stereo not given)	-	-	-	-	.
Cc1ccc2c(c1)c1c(n2CC(O)CNC(C)(C)C)CCCC1 (stereo not given)	-	.	56.9	-	-
COc1ccc(C2C(C(=O)N3CCCC3)c3cc(OC)c(OC)cc3C(=O)N2C)cc1OC (stereo not given)	-	-	31	-	-
CC1Cc2nc(SCC(=O)NCc3ccco3)n(-c3ccccc3)c(=O)c2S1 (stereo not given)	-	-	29.5	-	-
Cc1ccc(/C=N/NC(=O)c2c(C)nc3ccc(Br)cn23)cc1	-	-	-	-	.
Oc1ccc2ccccc2c1C=NC12CN3CCN(CN(C3)C1)C2	-	.	72	-	73
Oc1ccc(NCc2cccc(OCc3ccc(F)cc3)c2)cc1	-	-	89	-	-
COc1ccccc1CCC(=O)Nc1ccc2c(c1)c(=O)n(C)n2-c1cccs1	-	.	-	-	.
COc1ccccc1NS(=O)(=O)c1ccc(N/N=C/c2ccccc2OCC(=O)O)c([N+](=O)[O-])c1	35	-	30	-	-
O=C(NCCCN1CCOCC1)c1ccc(CNS(=O)(=O)c2ccc(F)cc2)cc1	-	-	-	-	.
CNc1oc(-c2ccccc2)nc1S(=O)(=O)c1ccc(C)cc1	-	-	30	-	-
COc1ccc(NC(=O)c2cccnc2)cc1	-	-	-	-	.
COc1ccc(/C=C2\Oc3cc(OCC(=O)N4CC(O)C[C@H]4C(=O)O)ccc3C2=O)c(OC)c1OC (stereo not given in full)	-	-	-	-	.
Cc1cc(C)c(S(=O)(=O)NCC(c2ccco2)N2CCc3ccccc3C2)c(C)c1 (stereo not given)	-	-	30	-	-

Screens: PubChem BioAssay, several laboratories
